Screening results from PubChem BioAssay.
TGFb SMAD3 inh: qHTS for Inhibitors of TGF-b | AID 588855, 2011 | 1.2% of 410,000 active | HepG2 CAGA-GFP TGF-b/SMAD3 reporter, GFP fluorescence, 18 h; TGF-beta stimulated, 500 pg/mL final | Potency, µM (series often up to 46.1 µM), actives largely listed as inhibitors; further: nearly all actives have a fitted effect of over 65% in size
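First, reporter cells (HEPG2 CAGA-GFP) rested 2 h at 37 degrees C. Next, compounds were pinned in and TGF-beta added to 500 pg/mL final. After 18 h, GFP was imaged per cell and summed per well.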
IL-1B inflam inh: qHTS for Inhibitors of Inflammasome Signaling: IL-1-beta AlphaLISA Primary Screen | activity change, % at 57.5 µM | THP-1 LPS/ATP IL-1B secretion, AlphaLISA, 16 h; active compounds read low | 4.7% of 360,000 active; in the data active means activity change below about -50%; inconclusive means mostly about -30% to -49%
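THP-1 cells pretreated 1 hr with compounds (up to 57.5 uM final), then stimulated with LPS (250 ng/mL final) plus ATP (1.25 mM final); secreted IL-1B measured by AlphaLISA after 16 hr, decreased signal indicating inhibition.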
DT40 TDP1 no CPT: qHTS for Inhibitors of human tyrosyl-DNA phosphodiesterase 1 (TDP1): qHTS in cells in absence of CPT | DT40 Tdp1-/- hTDP1 cells, no CPT, ATP luminescence, 48 h | Potency, µM (top dose mostly 46.2 µM), actives largely listed as inhibitors | 15% of 420,000 active; further: nearly all actives have a fitted effect of over 55% in size
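DT40 Tdp1-/-;hTDP1 cells, no CPT (DMSO vehicle only), 400 cells/well; compounds pin-transferred; ≥48 hr, 37 °C; CellTiter-Glo 30 min RT dark, luminescence read.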
HepG2 viability: qHTS for Inhibitors of TGF-b: Cytotox Counterscreen; HepG2 CAGA-GFP viability, ATP luminescence, 18 h; 0.76% of 410,000 active; Potency, µM (top dose mostly 46.1 µM), hits mostly cytotoxic
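HepG2 CAGA-GFP cells (1000/well, DMEM with 1% FBS) received compound, then TGF-beta at 500 pg/mL final, and were incubated 18 hours at 37 degrees C. Viability was read by CellTiter-Glo luminescence. Media-only wells were set as complete cell-killing and DMSO as no toxicity.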
TDP1 cell CPT: qHTS for Inhibitors of human tyrosyl-DNA phosphodiesterase 1 (TDP1): qHTS in cells in presence of CPT. 12% of 420,000 active. chicken DT40 Tdp1-/-;hTDP1 cells + 20 nM CPT, ATP luminescence, 48 h. Potency, µM (highest dose often 46.2 µM), actives largely listed as inhibitors; further: nearly all actives have a fitted effect of over 55% in size
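Chicken DT40 Tdp1-/- cells stably complemented with human TDP1 were seeded at 400 cells/well in medium containing 20 nM camptothecin, exposed to pin-transferred compounds, and grown at 37 °C for at least 48 hr. Viability was read as ATP luminescence.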
TDP1 inh: qHTS Assay for Inhibitors of Tyrosyl-DNA Phosphodiesterase (TDP1); Tyrosyl-DNA phosphodiesterase 1 (Homo sapiens), Q9NUW8; recombinant TDP1, AlphaScreen DNA substrate cleavage; Potency, µM (highest dose often 130 µM), most hits filed as inhibitors; 0.28% of 350,000 active; further: nearly all actives have a fitted effect of over 40% in size
Target sequence (Q9NUW8 whole entry, looked up): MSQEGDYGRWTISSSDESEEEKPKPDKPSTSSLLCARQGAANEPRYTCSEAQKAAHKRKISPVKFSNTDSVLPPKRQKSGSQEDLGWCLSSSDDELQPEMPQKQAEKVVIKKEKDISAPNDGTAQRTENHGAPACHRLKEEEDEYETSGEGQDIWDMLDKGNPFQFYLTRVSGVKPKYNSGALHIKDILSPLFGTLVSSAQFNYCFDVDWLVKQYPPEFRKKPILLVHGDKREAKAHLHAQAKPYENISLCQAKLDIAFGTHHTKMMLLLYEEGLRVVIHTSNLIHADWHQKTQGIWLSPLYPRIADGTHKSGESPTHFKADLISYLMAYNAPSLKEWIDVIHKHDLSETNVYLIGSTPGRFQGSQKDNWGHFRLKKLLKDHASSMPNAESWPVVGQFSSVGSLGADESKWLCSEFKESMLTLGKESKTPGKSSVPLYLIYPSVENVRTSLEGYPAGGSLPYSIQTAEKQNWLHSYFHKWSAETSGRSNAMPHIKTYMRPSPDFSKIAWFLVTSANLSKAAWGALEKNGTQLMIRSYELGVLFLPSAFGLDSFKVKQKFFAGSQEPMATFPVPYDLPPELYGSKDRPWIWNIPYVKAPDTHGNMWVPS
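AlphaScreen read-out: signal falls as enzyme removes the 3' tyrosine-FITC from a 5'-biotinylated DNA oligo (15 nM, 5 min, RT). Enzyme was E. coli-made recombinant Tdp1 at 1 nM, exposed to compound for 15 min beforehand; beads 10 ug/ml, 10 min.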
Each line names hits and unclear results; the compound was inactive in the other large screens. An excerpt weighted towards active compounds, which were near 19% of everything screened. Unless noted, the call rests on the fitted dose curve; in most records, active means well fitted curve in the direction sought with a large enough effect; inconclusive means small, poorly fitted or top-dose-only effect, or another doubt; inactive means no such curve, though single readings can be large; an effect the other way counts as inactive or inconclusive.

COc1cc(OC)c(OC)cc1CN1CCc2nc(Nc3ccc4c(c3)OCCO4)ncc2C1	DT40 TDP1 no CPT inconclusive, TDP1 cell CPT 16µM (no result: IL-1B inflam inh)
CN1N=C(C(C)(C)C)CSC1=Nc1ccccc1	DT40 TDP1 no CPT inconclusive
CCNc1ccc(Br)cc(C(=O)/C=C/c2c(Cl)cccc2Cl)c1=O	IL-1B inflam inh -96, DT40 TDP1 no CPT 4.6µM, TDP1 cell CPT 5.2µM
O=C(Nc1ccc(Oc2ccccc2)nc1)C1CCCCN1Cc1ccco1 (centres undefined)	DT40 TDP1 no CPT 4.1µM, TDP1 cell CPT 4.1µM
Cc1cccc(CN2C(=O)c3ccccc3Sc3ccc(C(=O)N4CCCC4)cc32)c1	TGFb SMAD3 inh inconclusive, DT40 TDP1 no CPT inconclusive, TDP1 cell CPT inconclusive (no result: IL-1B inflam inh)
Cc1cc(C)c2c(CC(=O)N(Cc3ccc(Cl)cc3)Cc3ccco3)coc2c1	DT40 TDP1 no CPT 8.2µM, TDP1 cell CPT inconclusive (no result: TGFb SMAD3 inh, IL-1B inflam inh)
COc1cc(C2C(C(=O)Nc3ccc(C)cc3C)=C(C)Nc3nc(SCc4ccccc4)nn32)cc(OC)c1OC (centres undefined)	DT40 TDP1 no CPT 23.1µM, TDP1 cell CPT 20.6µM (no result: IL-1B inflam inh)
COC(=O)c1ccc(OCC(O)Cn2nnc3ccccc32)cc1 (centres undefined)	DT40 TDP1 no CPT inconclusive
C#CC[N+](C)(C)CC#Cc1ccccc1	IL-1B inflam inh -65.7
CCOC(=O)c1ccc(Nc2c(-c3cccc(O)c3)nc3nc[nH]n23)cc1	DT40 TDP1 no CPT inconclusive, TDP1 cell CPT inconclusive (no result: IL-1B inflam inh)
COC(=O)COc1ccc(C2NC(=O)NC(c3ccccc3)=C2C(C)=O)cc1Br (centres undefined)	TGFb SMAD3 inh inconclusive, IL-1B inflam inh -71
CC(Sc1nccn1C)C(=O)Nc1ccccc1 (centres undefined)	none
FC(F)(F)c1cccc(NC(=S)NC2CCCC2)c1	TGFb SMAD3 inh inconclusive, DT40 TDP1 no CPT inconclusive, TDP1 cell CPT inconclusive
O=C(c1ccccc1Br)N(Cc1ccco1)C1CCS(=O)(=O)C1 (centres undefined)	none (no result: IL-1B inflam inh)
Cc1cc(C=O)c(C)n1-c1ccc(NC2CCCC2)c([N+](=O)[O-])c1	IL-1B inflam inh -82, DT40 TDP1 no CPT 18µM, TDP1 cell CPT inconclusive
CCOc1ccc(C(=O)Nc2ccc(-c3cc4ccccc4oc3=O)c(C)c2)cc1[N+](=O)[O-]	TGFb SMAD3 inh inconclusive, DT40 TDP1 no CPT 11.6µM, TDP1 cell CPT 13µM
N=C(CC(O)COc1ccccc1-c1ccccc1)N1CCCCC1 (centres undefined)	DT40 TDP1 no CPT 3.3µM, TDP1 cell CPT 5.2µM (no result: TGFb SMAD3 inh, IL-1B inflam inh, HepG2 viability)
C/C=C/OC(=O)NC(c1cccc(C)c1)[C@@]1(C(=O)OCC)CCCC1=O (some centres undefined)	none (no result: TGFb SMAD3 inh, IL-1B inflam inh, DT40 TDP1 no CPT, HepG2 viability, TDP1 cell CPT)
NC(=O)CC(NC(=O)Cc1ccc(Cl)cc1)c1ccc(NC2CCCCCCC2)c([N+](=O)[O-])c1 (centres undefined)	none (no result: TDP1 inh)
O=S(=O)(NCCc1ccccc1)c1cnc(Cl)c(Br)c1	IL-1B inflam inh -90
Cc1ccnc(NC(=O)c2cccc(S(=O)(=O)N3CCCc4ccccc43)c2)c1	DT40 TDP1 no CPT 21µM, TDP1 cell CPT 21µM
Cc1ccc(C)c(NC(=O)CCCn2c(C)c3cnn(-c4ccccc4)c(=O)c3c2C)c1	TGFb SMAD3 inh inconclusive, DT40 TDP1 no CPT inconclusive, TDP1 cell CPT 18.4µM (no result: IL-1B inflam inh)
CCOc1ccc(S(=O)(=O)Nc2cccc(N(C)S(C)(=O)=O)c2)cc1	DT40 TDP1 no CPT 12µM, TDP1 cell CPT 23µM
COc1ccc2cc(CCNC(=O)c3cc4ccccc4o3)c(=O)[nH]c2c1	DT40 TDP1 no CPT inconclusive, TDP1 cell CPT 21µM
CCC(Cn1nnc2ccccc2c1=O)NC(=O)Nc1ccc(C)cc1C (centres undefined)	none (no result: IL-1B inflam inh)
COc1cccc(CSc2nc3n(n2)C(CC(C)C)C(C(=O)Nc2ccccc2OC)=C(C)N3)c1 (centres undefined)	DT40 TDP1 no CPT 13µM, TDP1 cell CPT 18.4µM (no result: IL-1B inflam inh)
